# The entries come from a sample that favours the strongest signals as a whole.
# B1: SCA (Schizophyllum commune) (protein)
# chain: MGIDQGVYLITNAGSGTAATLKDGYVKGWERIKGKEQLNQLWFVKSVKTSASDPGYAAFNLATNKVLDLEKGLADRGTPILGWDYHEGDNQHWVIKKQADGKYYKIQSVKTQTFVDLNNGGKDNGTKIQGWVGSWDETNSHQRWVFNQFSATGSRIKSILDTHPKIHGKVIVEWPDRIYFTPDQYIFEAIWAKTGLADIKPRDPLFQSEAYEKVFKGWVVSRAQEIIKVDGFDILVGSLSLVEKSTQKIKVLDVSVRTSDDKSPDLSQIVFFDPESGRTLVDIPEGYEVNSVII
# B2: HFR-1 (Triticum aestivum) (protein)
# chain: MSPQSFTLETTTTTPAAKGSDPSYFQSAPACHEMIQHKELLLHLYAYQNVQKTPDANQAVIVESKRPECFGILAANDWTVYDGPAHNANLVAHAQGLHLGASMAKENWFICFNMVFVNQRFTGSSFKVMGDFQGTAHNGEWAIVGGTGEFAYAQGVIAFKKTQQSERNARMELHVRAMCLSFLRPLLSLGDGSAVAKIGPWGKMSGELLDIPSTPQRLERITIRHGVVIDSLAFSFIDKAGEPYNVGPWGGRRGDNKDTIELAPSEIVTEVSGTVGIFAEDNVEYNAIASLTITTNHRPYGPFGETQSTPFSVPVQDNNNIVGFFACAGKYVEALGVYVRSPVST
# B3: CD83 (Homo sapiens) (protein)
# chain: MSRGLQLLLLSCAYSLAPATPEVKVACSEDVDLPCTAPWDPQVPYTVSWVKLLEGGEERMETPQEDHLRGQHYHQKGQNGSFDAPNERPYSLKIRNTTSCNSGTYRCTLQDPDGQRNLSGKVILRVTGCPAQRKEETFKKYRAETSEQKLISEEDLSRGSDDDDKAEPRGP
# Tests used:
# Assay in all cases: glycan array binding signal (z-score within array); higher = stronger binding
# Conditions in all cases: glycan notation: IUPAC condensed, linker removed
# [1] = biological target: Neu5Gc(a2-3)Gal(b1-4)GlcNAc
# Method in brief: (§1)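 Columns mapping to the same glycan were averaged after glycan names were converted to IUPAC-condensed notation. The data come from 3228 arrays in the Consortium for Functional Glycomics database, limited to those with an available protein sequence. Binding is reported as a within-array Z-score averaged across arrays of one protein sequence and across linkers.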
# [2] = biological target: Neu5Gc(a2-6)Gal(b1-4)GlcNAc
# Method in brief: as §1
# [3] = biological target: Fuc(a1-2)Gal(b1-3)[Fuc(a1-4)]GlcNAc
# Method in brief: as §1
# [4] = biological target: Fuc(a1-2)[Gal(a1-3)]Gal(b1-4)[Fuc(a1-3)]GlcNAc
# Method in brief: as §1
# [5] = biological target: Fuc(a1-3)[Gal(b1-4)]GlcNAc(b1-3)Gal(b1-3)[Fuc(a1-4)]GlcNAc
# Method in brief: as §1
# [6] = biological target: Fuc(a1-3)[Gal(b1-4)]GlcNAc(b1-4)Gal(b1-4)[Fuc(a1-3)]GlcNAc
# Method in brief: as §1
# Fuc(a1-4)GlcNAc = biological target: Fuc(a1-4)GlcNAc
# Method in brief: as §1
# [7] = biological target: Gal(a1-3)[Gal(a1-4)]Gal(b1-4)GlcNAc
# Method in brief: as §1
# Gal(a1-4)GlcNAc = biological target: Gal(a1-4)GlcNAc
# Method in brief: as §1
# Gal(b1-2)Gal = biological target: Gal(b1-2)Gal
# Method in brief: as §1
# [8] = biological target: Gal(b1-4)GlcNAc(b1-6)[Gal(b1-3)]GalNAc
# Method in brief: as §1
# [9] = biological target: Man(a1-2)Man(a1-6)[Man(a1-3)]Man(a1-6)[Man(a1-2)Man(a1-2)Man(a1-3)]Man
# Method in brief: as §1
# Man(a1-3)[Man(a1-6)]Man = biological target: Man(a1-3)[Man(a1-6)]Man
# Method in brief: as §1
# [10] = biological target: Man(a1-3)[Man(a1-6)]Man(a1-6)[Man(a1-2)Man(a1-3)]Man(b1-4)GlcNAc(b1-4)GlcNAc
# Method in brief: as §1
# [11] = biological target: Man(a1-3)[Man(a1-6)]Man(a1-6)[Man(a1-3)]Man
# Method in brief: as §1
# [12] = biological target: Man(a1-3)[Man(a1-6)]Man(a1-6)[Man(a1-3)]Man(b1-4)GlcNAc(b1-4)GlcNAc
# Method in brief: as §1
# [13] = biological target: Man(a1-3)[Man(a1-6)]Man(b1-4)GlcNAc(b1-4)GlcNAc
# Method in brief: as §1
# [14] = biological target: Neu5Ac(a2-3)Gal(b1-3)GalNAc6S
# Method in brief: as §1
# [15] = biological target: Neu5Ac(a2-3)Gal6S(b1-4)GlcNAc
# Method in brief: as §1
# [16] = biological target: Neu5Ac(a2-3)[GalNAc(b1-4)]Gal(b1-4)Glc
# Method in brief: as §1
# [17] = biological target: Neu5Ac(a2-3)[GalNAc(b1-4)]Gal(b1-4)GlcNAc
# Method in brief: as §1
# [18] = biological target: Neu5Ac(a2-6)Gal(b1-4)GlcNAc
# Method in brief: as §1
# [19] = biological target: Neu5Ac(a2-6)Gal(b1-4)GlcNAc(b1-2)Man(a1-6)[Gal(b1-4)GlcNAc(b1-2)Man(a1-3)]Man(b1-4)GlcNAc(b1-4)GlcNAc
# Method in brief: as §1
# [20] = biological target: Neu5Ac(a2-8)Neu5Ac(a2-8)Neu5Ac(a2-8)Neu5Ac(a2-3)[GalNAc(b1-4)]Gal(b1-4)Glc
# Method in brief: as §1
# Fuc(a1-2)GlcNAc = biological target: Fuc(a1-2)GlcNAc
# Method in brief: as §1
# [21] = biological target: Fuc(a1-2)[GalNAc(a1-3)]Gal(b1-3)GlcNAc
# Method in brief: as §1
# [22] = biological target: Gal(b1-3)GalNAc(b1-4)Gal(b1-4)Glc
# Method in brief: as §1
# [23] = biological target: Gal(b1-3)GlcNAc(b1-3)Gal(b1-4)Glc
# Method in brief: as §1
# [24] = biological target: Gal(b1-3)[Fuc(a1-4)]GlcNAc(b1-3)Gal(b1-4)[Fuc(a1-3)]GlcNAc
# Method in brief: as §1
# [25] = biological target: Gal(b1-4)GlcNAc(b1-3)Gal(b1-4)GlcNAc(b1-3)Gal(b1-4)GlcNAc
# Method in brief: as §1
# Gal3S6S(b1-4)GlcNAc6S = biological target: Gal3S6S(b1-4)GlcNAc6S
# Method in brief: as §1
# GalNAc(a1-3)GalNAc = biological target: GalNAc(a1-3)GalNAc
# Method in brief: as §1
# [26] = biological target: GlcNAc(b1-3)Gal(b1-4)GlcNAc
# Method in brief: as §1
# GlcNAc(b1-3)Man = biological target: GlcNAc(b1-3)Man
# Method in brief: as §1
# [27] = biological target: GlcNAc(b1-3)[GlcNAc(b1-6)]GalNAc
# Method in brief: as §1
# [28] = biological target: Man(a1-2)Man(a1-3)[Man(a1-2)Man(a1-6)]Man(a1-6)[Man(a1-2)Man(a1-2)Man(a1-3)]Man(b1-4)GlcNAc(b1-4)GlcNAc
# Method in brief: as §1
# [29] = biological target: Neu5Ac(a2-3)Gal(b1-3)GalNAc(b1-3)Gal(a1-4)Gal(b1-4)Glc
# Method in brief: as §1
# [30] = biological target: Neu5Ac(a2-3)Gal(b1-3)GlcNAc6S
# Method in brief: as §1
# [31] = biological target: Neu5Ac(a2-3)Gal(b1-3)[Neu5Ac(a2-3)Gal(b1-4)]GlcNAc
# Method in brief: as §1
# [32] = biological target: Neu5Ac(a2-3)Gal(b1-4)[Fuc(a1-3)]GlcNAc(b1-3)Gal(b1-4)GlcNAc
# Method in brief: as §1
# [33] = biological target: Neu5Ac(a2-3)Gal(b1-4)[Fuc(a1-3)]GlcNAc(b1-3)Gal(b1-4)[Fuc(a1-3)]GlcNAc(b1-3)Gal(b1-4)[Fuc(a1-3)]GlcNAc
# Method in brief: as §1
# [34] = biological target: Neu5Ac(a2-3)Gal(b1-4)[Fuc(a1-3)]GlcNAc(b1-6)[Gal(b1-3)]GalNAc
# Method in brief: as §1
# [35] = biological target: Neu5Ac(a2-3)Gal6S(b1-4)[Fuc(a1-3)]GlcNAc
# Method in brief: as §1
# [36] = biological target: Neu5Ac(a2-3)GalNAc(b1-4)GlcNAc
# Method in brief: as §1
# [37] = biological target: Neu5Ac(a2-6)Gal(b1-4)GlcNAc(b1-3)Gal(b1-4)[Fuc(a1-3)]GlcNAc(b1-3)Gal(b1-4)[Fuc(a1-3)]GlcNAc
# Method in brief: as §1
# [38] = biological target: Neu5Ac(a2-8)Neu5Ac(a2-8)Neu5Ac(a2-3)Gal(b1-4)Glc
# Method in brief: as §1
# [39] = biological target: Neu5Ac(a2-8)Neu5Ac(a2-8)Neu5Ac(a2-3)[GalNAc(b1-4)]Gal(b1-4)Glc
# Method in brief: as §1
binder,measurement,setting,value
B1,glycan array binding signal (z-score),[1],-0.161
same,glycan array binding signal (z-score),[2],-0.162
B2,glycan array binding signal (z-score),[3],-0.201
same,glycan array binding signal (z-score),[4],-0.225
same,glycan array binding signal (z-score),[5],-0.224
same,glycan array binding signal (z-score),[6],-0.165
same,glycan array binding signal (z-score),Fuc(a1-4)GlcNAc,-0.057
same,glycan array binding signal (z-score),[7],-0.199
same,glycan array binding signal (z-score),Gal(a1-4)GlcNAc,-0.22
same,glycan array binding signal (z-score),Gal(b1-2)Gal,0.042
same,glycan array binding signal (z-score),[8],-0.206
same,glycan array binding signal (z-score),[9],-0.214
same,glycan array binding signal (z-score),Man(a1-3)[Man(a1-6)]Man,4.93
same,glycan array binding signal (z-score),[10],6.43
same,glycan array binding signal (z-score),[11],7.26
same,glycan array binding signal (z-score),[12],7.87
same,glycan array binding signal (z-score),[13],5.48
same,glycan array binding signal (z-score),[14],-0.218
same,glycan array binding signal (z-score),[15],-0.213
same,glycan array binding signal (z-score),[16],-0.024
same,glycan array binding signal (z-score),[17],-0.165
same,glycan array binding signal (z-score),[18],-0.223
same,glycan array binding signal (z-score),[19],-0.222
same,glycan array binding signal (z-score),[20],0.01
same,glycan array binding signal (z-score),[1],-0.221
B3,glycan array binding signal (z-score),[3],-0.388
same,glycan array binding signal (z-score),Fuc(a1-2)GlcNAc,-0.045
same,glycan array binding signal (z-score),[21],-0.222
same,glycan array binding signal (z-score),[22],-0.09
same,glycan array binding signal (z-score),[23],-0.32
same,glycan array binding signal (z-score),[24],-0.243
same,glycan array binding signal (z-score),[25],-0.142
same,glycan array binding signal (z-score),Gal3S6S(b1-4)GlcNAc6S,-0.129
same,glycan array binding signal (z-score),GalNAc(a1-3)GalNAc,-0.329
same,glycan array binding signal (z-score),[26],-0.162
same,glycan array binding signal (z-score),GlcNAc(b1-3)Man,-0.188
same,glycan array binding signal (z-score),[27],-0.453
same,glycan array binding signal (z-score),[28],2.96
same,glycan array binding signal (z-score),[9],-0.272
same,glycan array binding signal (z-score),[10],11.7
same,glycan array binding signal (z-score),[12],0.723
same,glycan array binding signal (z-score),[29],0.647
same,glycan array binding signal (z-score),[30],8.93
same,glycan array binding signal (z-score),[31],-0.458
same,glycan array binding signal (z-score),[32],0.381
same,glycan array binding signal (z-score),[33],-0.243
same,glycan array binding signal (z-score),[34],-0.12
same,glycan array binding signal (z-score),[35],-0.131
same,glycan array binding signal (z-score),[36],-0.291
same,glycan array binding signal (z-score),[37],0.014
same,glycan array binding signal (z-score),[38],3.7
same,glycan array binding signal (z-score),[39],2.88

# Source: the supplement of paper PMC8728848
